Data: PubChem BioAssay (Tox21)
Inconclusive results are not listed. Calls of active or inactive are those of the source. Unless noted, the call rests on the fitted dose curve; in most records, active means well fitted curve in the direction sought with a large enough effect in the repeat runs; inconclusive means weak or mixed curves; inactive means no such curve, though single readings can be large; an effect the other way counts as inactive or inconclusive.

What was measured:
[1] = qHTS assay to identify small molecule agonists of the NFkB signaling pathway (AID 1159509; active means well fitted curve in the direction sought with a large enough effect in the signal ratio in the repeat runs, not every such curve was filed as active; the % refers to the signal ratio; further: series mostly up to about 61 µM; on the % scale 0 is the no-effect control and ±100 the full control effect)
Procedure, shortened: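 Agonist activity was read as beta-lactamase-driven FRET change (460 and 530 nm emission, 405 nm excitation) following 1.5 hr substrate loading at room temperature. Beforehand, ME-180 NFkB-bla reporter cells were treated with compounds for 5 hr at 37 C.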

[2] = qHTS assay to identify small molecule agonists of the endoplasmic reticulum stress response signaling pathway - cell viability counter screen (AID 1159517; calls by dose curve;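 further: HeLa cells carrying an ER stress response element beta-lactamase reporter; series mostly up to about 61 µM; on the % scale 0 is the no-effect control and ±100 the full control effect; nearly all actives have a fitted effect of over 50% in size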)
Procedure, shortened: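 ESRE-bla HeLa cells (1,500/well) were plated overnight at 37 C and exposed to compounds for 5 hr. After the 2 hr beta-lactamase substrate read, CellTiter-Glo went into the same wells, and luminescence was read after 30 min at room temperature.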

[3] = qHTS assay to identify small molecule antagonists of the retinoid-related orphan receptor gamma (ROR-gamma) signaling pathway - cell viability counter screen (AID 1159520); further: on the % scale 0 is the no-effect control and ±100 the full control effect; nearly all actives have a fitted effect of over 50% in size
Procedure, shortened: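 Cytotoxicity was read from cellular ATP (CellTiter-Glo luminescence) after 16 hr at 37 C with 1 uM doxycycline induction. The inducer was added 2 hr after compound transfer to Tet-on ROR gamma CHO cells.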

[4] = target: Nuclear receptor ROR-gamma (Homo sapiens) (UniProt P51449); experiment: qHTS assay to identify small molecule antagonists of the retinoid-related orphan receptor gamma (ROR-gamma) signaling pathway (AID 1159521; further: nearly all actives have a fitted effect of over 50% in size; further: potency means the concentration at half of the fitted maximal effect)
Procedure, shortened: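 Luminescence readout (ONE-Glo, 30 min RT) after 16 h doxycycline induction; loss of signal scored as antagonism. CHO cells with TET-inducible RORγ and RORE-LUC reporter; compounds added 2 h before 1 uM final doxycycline.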

[5] = qHTS assay to identify small molecule agonists of the AP-1 signaling pathway - cell viability counter screen (AID 1159525; calls by dose curve; further: nearly all actives have a fitted effect of over 55% in size)
Procedure, shortened: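 Intracellular ATP by Cell Titer Glo luminescence (30 min, RT) in the same ME-180 AP-1-bla wells after the 5 h compound exposure at 37 °C. Normalised to tetra n-octyl ammonium bromide and DMSO controls.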

[6] = qHTS assay to identify small molecule agonists of the AP-1 signaling pathway (AID 1159526; calls by dose curve; further: on the % scale 0 is the no-effect control and ±100 the full control effect)
[7] = qHTS assay to identify small molecule antagonists of the retinoid acid receptor (RAR) signaling pathway - cell viability counter screen (AID 1159551); further: on the % scale 0 is the no-effect control and ±100 the full control effect; nearly all actives have a fitted effect of over 35% in size
Procedure, shortened: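 Cells (C3RL4) are plated, incubated overnight, dosed with compound in DMSO, then given retinol at 1 uM final. After 6 h at 37 C, CellTiter-Glo is added and luminescence read following 30 min at room temperature.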

[8] = qHTS assay to identify small molecule antagonists of the retinoic acid receptor (RAR) signaling pathway (AID 1159552; further: nearly all actives have a fitted effect of over 50% in size; further: potency means the concentration at half of the fitted maximal effect)
Procedure, shortened: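 Luminescence from a RARE luciferase reporter in C3RL4 cells served as read-out. Cells received compounds together with 1 uM final retinol and incubated 6 hr at 37 C before detection reagent was added for 30 min at room temperature.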

[9] = qHTS assay to identify small molecule agonists of the retinoic acid receptor (RAR) signaling pathway (AID 1159553); further: potency means the concentration at half of the fitted maximal effect
Procedure, shortened: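 Seed C3RL4 reporter cells at 1,000 per well and incubate overnight at 37 C. Add compounds in DMSO, incubate 6 hr. Add luciferase reagent, wait 30 min at room temperature, read luminescence.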

[10] = target: Retinoic acid receptor RXR-alpha (Homo sapiens) (UniProt P19793); experiment: qHTS assay to identify small molecule agonists of the RXR signaling pathway (AID 1159527; calls by dose curve; further: nearly all actives have a fitted effect of over 35% in size; further: potency means the concentration at half of the fitted maximal effect)
Chain of Retinoic acid receptor RXR-alpha (Homo sapiens) (P19793 whole entry, looked up): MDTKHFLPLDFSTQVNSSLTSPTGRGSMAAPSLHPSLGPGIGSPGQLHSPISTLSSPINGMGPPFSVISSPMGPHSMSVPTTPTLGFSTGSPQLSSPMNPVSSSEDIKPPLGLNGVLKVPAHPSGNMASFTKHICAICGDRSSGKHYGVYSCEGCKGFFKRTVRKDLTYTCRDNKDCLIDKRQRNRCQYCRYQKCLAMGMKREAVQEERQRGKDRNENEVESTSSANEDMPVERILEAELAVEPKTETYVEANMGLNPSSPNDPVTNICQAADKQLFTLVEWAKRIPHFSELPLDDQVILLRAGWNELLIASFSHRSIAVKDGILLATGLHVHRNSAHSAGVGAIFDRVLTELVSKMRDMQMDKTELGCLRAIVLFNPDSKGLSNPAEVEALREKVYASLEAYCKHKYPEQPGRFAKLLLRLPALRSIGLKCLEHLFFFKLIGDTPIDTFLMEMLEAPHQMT
Procedure, shortened: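 Agonist mode; 9-cis retinoic acid positive control. HEK 293T UAS-bla reporter cells, 2% charcoal-stripped FBS, 16 hr compound exposure at 37 C/5% CO2. LiveBLAzer B/G FRET substrate 2 hr RT; ex 405, em 460/530 nm.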

[11] = qHTS assay to identify small molecule agonists of the RXR signaling pathway - cell viability counter screen (AID 1159529)
Procedure, shortened: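 Luminescence from CellTiter-Glo (30 min, RT) measured viability in the same wells as the beta-lactamase reporter readout. Cells: GeneBLAzer RXR-alpha HEK 293T, 2% charcoal-stripped FBS. Compound exposure 16 hr, 37 C.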

[12] = qHTS assay to identify small molecule antagonists of the vitamin D receptor (VDR) signaling pathway - cell viability counter screen (AID 743225)
Procedure, shortened: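 Viability counter screen run in the same wells as the beta-lactamase reporter assay: HEK 293T VDR-UAS-bla cells, 16 h compound exposure at 37C with 3 nM (final) 1-alpha,25-dihydroxyvitamin D3. CellTiter-Glo luminescence, 30 min, room temperature.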

[13] = qHTS assay to identify small molecule antagonists of the estrogen related receptor (ERR) signaling pathway - cell viability counter screen (AID 1224818); further: series mostly up to about 46 µM; on the % scale 0 is the no-effect control and ±100 the full control effect
Procedure, shortened: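 ERR cells, 2,000/well; 6 h settle at 37 C/5% CO2; compound pin transfer (DMSO); 17.5 h at 37 C; CellTiter-Fluor, 30 min, fluorescence read.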

[14] = qHTS assay to identify small molecule antagonists of the estrogen related receptor (ERR) signaling pathway (AID 1224819)
Procedure, shortened: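 qHTS in ERR cells, 2,000/well, 1536 format. Cpd (DMSO) added after 6 h settle, 18 h 37 C. One-Glo luminescence, 30 min RT.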

[15] = qHTS assay to identify small molecule agonists of the estrogen related receptor (ERR) signaling pathway (AID 1224820); further: on the % scale 0 is the no-effect control and ±100 the full control effect
Procedure, shortened: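 After 6 h plating (2,000 cells/well) and 18 h compound treatment at 37 C, ERR cells were lysed with One-Glo and luminescence read after 30 min at room temperature.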

[16] = system: estrogen-related receptor alpha (ERRalpha) with PGC-1alpha coactivator, human; experiment: qHTS assay to identify small molecule antagonists of the estrogen related receptor signaling pathway with the pleiotropic PPARgamma coactivator (PGC) (AID 1224821; calls by dose curve)
Procedure, shortened: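 Luminescence from One-Glo luciferase reagent (30 min, room temperature) measured after 18 h compound treatment at 37 °C. Cells carry the PGC/ERR reporter and were seeded 6 h prior to dosing.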

[17] = qHTS assay to identify small molecule antagonists of the estrogen related receptor signaling pathway with the pleiotropic PPARgamma coactivator (PGC) cell viability counter screen (AID 1224822)
Procedure, shortened: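 Multiplexed viability counter screen run in PGC/ERR cells treated with compounds for 17.5 h at 37 C; live-cell protease signal measured by CellTiter-Fluor fluorescence.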

[18] = qHTS assay to identify small molecule agonists of the estrogen related receptor signaling pathway with the pleiotropic PPARgamma coactivator (PGC) (AID 1224823); further: on the % scale 0 is the no-effect control and ±100 the full control effect
Procedure, shortened: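 Luminescence from One-Glo reagent (30 min, room temperature) was read after 18 h compound treatment at 37 C of PGC/ERR cells plated 6 h beforehand; compounds delivered in DMSO by pin tool.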

[19] = qHTS assay to identify small molecule agonists of the NFkB signaling pathway - cell viability counter screen (AID 1159515; calls by dose curve; further: series mostly up to about 61 µM; on the % scale 0 is the no-effect control and ±100 the full control effect; nearly all actives have a fitted effect of over 55% in size)
Procedure, shortened: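 Cells are seeded (2,000 NFkB-bla ME-180 per well), rested overnight, and dosed with DMSO-dissolved compounds for 5 hr at 37 C. Viability is then read by CellTiter-Glo luminescence after 30 min at room temperature.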

[20] = qHTS assay to identify small molecule agonists of the endoplasmic reticulum stress response signaling pathway (AID 1159516; active means well fitted activation curve with a large enough effect in the signal ratio in the repeat runs, not every such curve was filed as active; the % refers to the signal ratio; further: on the % scale 0 is the no-effect control and ±100 the full control effect)
Procedure, shortened: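 Cells are seeded at 1,500 per well and incubated overnight. Compounds in DMSO are added for 5 hr at 37 C, then beta-lactamase FRET substrate for 2 hr at room temperature, and fluorescence at 460 and 530 nm is measured.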

O=Cc1ccc2c(c1)OCO2
inactive: outcome [1] | Potency [2] | Potency [3] | Potency [4] | Potency [5] | outcome [6] | Potency [7] | Potency [8] | Potency [9]

N#CCc1ccccc1
inactive: outcome [1] | Potency [2] | Potency [4] | Potency [5] | outcome [6] | Potency [10] | Potency [11] | Potency [7] | Potency [8] | Potency [9]

COC(N)=O
inactive: outcome [1] | Potency [2] | Potency [5] | outcome [6] | Potency [10] | Potency [11] | Potency [7] | Potency [8] | Potency [9]

O=NN1CCCCCC1
inactive: Potency [12] | outcome [1] | Potency [2] | Potency [3] | Potency [4] | Potency [5] | outcome [6] | Potency [7] | Potency [8] | Potency [9]

O=S(=O)(O)C(F)(F)C(F)(F)C(F)(F)C(F)(F)F
active: Potency [10] 6.54 µM | Potency [8] 18.3 µM
inactive: outcome [1] | Potency [3] | Potency [4] | outcome [6] | Potency [11] | Potency [7] | Potency [9] | outcome [13] | outcome [14] | outcome [15] | Potency [16] | Potency [17] | outcome [18]

COCC(C)N(C(=O)CCl)c1c(C)csc1C (stereo unspecified)
inactive: Potency [12] | Potency [19] | outcome [20] | Potency [2] | Potency [5] | Potency [7]

COP(=O)(OC)O/C(=C/Cl)c1cc(Cl)c(Cl)cc1Cl
inactive: outcome [1] | outcome [20] | Potency [5] | Potency [10] | Potency [11] | Potency [7]
active: Potency [8] 57.5 µM

CC(C)(C)C(O)C(Oc1ccc(Cl)cc1)n1cncn1 (stereo unspecified)
inactive: outcome [1] | Potency [5] | Potency [11] | Potency [7] | Potency [9] | outcome [13] | Potency [17]

O=C(O)C1(c2ccc3c(c2)OC[C@H](Cc2ccc(-c4ccccc4)cc2)[C@H]3O)CCCC1
inactive: outcome [1] | Potency [5] | outcome [6] | Potency [7] | Potency [8] | Potency [9]
active: Potency [4] 54.5 µM

S=C=NCc1ccccc1
active: Potency [9] 69.3 µM
inactive: Potency [12] | outcome [1] | Potency [4] | Potency [5] | Potency [11] | Potency [7] | Potency [8]

CO[C@@H]1[C@H](OC(=O)NC(=O)CCl)CC[C@]2(CO2)[C@H]1[C@@]1(C)O[C@@H]1CC=C(C)C
inactive: outcome [1] | activity change, negative = cytotoxicity [11] -19.4% [at 15.8 µM] | activity change, negative = cytotoxicity [7] 2.96% [at 19 µM] | activity, negative = inhibition [8] 1.57% [at 19 µM] | Potency [9]

C=COC(C)=O
inactive: Potency [12] | outcome [1] | Potency [2] | Potency [3] | Potency [5] | outcome [6] | Potency [10] | Potency [7] | Potency [8] | Potency [9]

CCOP(=S)(OCC)SCSCC
inactive: Potency [12] | Potency [19] | outcome [20] | Potency [2] | Potency [3] | Potency [5] | outcome [6] | Potency [7]
